# Screens as filed in PubChem BioAssay.
# p53null 32C tox: selectivity test: cytotoxicity in p53 null cells, permissive temperature; H1299-neo p53 null cells, ATP luminescence, 24 h, 32C; Potency, µM (series often up to 46.1 µM), without a hit: at the highest dose activity change, negative = cytotoxicity, most hits filed as cytotoxic; actives 0.62% (n = 55,000); AID 903;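 further: potency means the concentration at half of the fitted maximal effect; 0% = DMSO only and -100% = full killing by 100 µM tamoxifen; nearly all actives have a fitted effect of over 55% in size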
#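 Luminescent ATP readout gave cell viability of p53-null H1299-neo cells after a 24 h compound exposure at the permissive 32C. Titrations ran up to 46 uM, and AC50s were fitted with the standard Hill equation.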
# SKOV3 invasion: ovarian cancer metastasis inhibition, 3D TME model; SKOV3ip1-GFP adhesion/invasion on 3D omental model, fluorescence; actives 0.1% (n = 46,000); Potency, µM (top dose mostly 45.8 µM), for the others: at the highest dose activity change, negative = inhibition, hits mostly inhibitors;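 further: potency means the concentration at half of the fitted maximal effect; plate controls were DMSO wells for no effect and tomatine positive control wells for full effect; nearly all actives have a fitted effect of over 65% in size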
#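 A 3D layer of primary human omental fibroblasts, mesothelial cells, fibronectin and collagen I, grown 48 hr, received SKOV3ip1-GFP cells in serum-free medium plus compounds at 0.36-46 umol/L. After 2 hr RT and 16 hr 37 C, fixed adherent GFP cells were counted; normalized to DMSO and tomatine.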
# pS6 MEF inh: mTORC1 pathway inhibition measured by phospho-rpS6. Tsc2-/- p53-/- MEF, phospho-rpS6 immunofluorescence/PI, 24 h. Potency, µM (top dose mostly 38.3 µM), for the others: at the highest dose activity change, negative = inhibition, usual class: inhibitors. actives 0.78% (n = 44,000). AID 493208;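 further: potency means the concentration at half of the fitted maximal effect; plate controls were DMSO for no effect and rapamycin for full effect; nearly all actives have a fitted effect of over 50% in size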
#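 Read-out: phospho-S6 Alexa-488 intensity over PI intensity per well, scored as % active cells using thresholds from rapamycin (7.5 nM) and DMSO controls. Tsc2-/-, p53-/- MEFs exposed to compound for 24 h; PI cell count recorded as viability.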
# p53null 39C tox: kills p53 null cells at the nonpermissive temperature | H1299 p53-null (neo) cells, 39C, ATPlite viability, 24 h | Potency, µM (series often up to 46.1 µM), for inactives: at the top dose activity, negative = cell killing, actives largely listed as cytotoxic | actives 0.97% (n = 55,000) | AID 904;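 further: potency means the concentration at half of the fitted maximal effect; 0% = DMSO only and -100% = full killing by 100 µM tamoxifen; nearly all actives have a fitted effect of over 50% in size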
#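 Concentration-response (up to 46 uM) was run for 24 h at the nonpermissive 39C on H1299-p53A138V or H1299-neo cells. ATP content was measured with ATPlite luminescence. AC50 values were Hill-modeled after normalizing between DMSO and 100 uM tamoxifen killing.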
# S16 viability: toxic to S16 Pmp22-F2sN Schwann cells; S16 Pmp22-F2sN Schwann cells viability, CellTiter-Glo, 24 h; AID 1508642; Potency, µM (series often up to 57.5 µM), for inactives: top-dose activity change, negative = cytotoxicity, actives largely listed as cytotoxic; actives 0.48% (n = 43,000); further: potency means the concentration at half of the fitted maximal effect; on the % scale 0 is the no-effect control and ±100 the full control effect; nearly all actives have a fitted effect of over 65% in size
#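 S16 Pmp22-F2sN Schwann cells (500-1,000/well) in phenol-red-free DMEM with 10% FBS received 23 nL compound by pin tool for 24 h at 37 °C. Viability was then read as CellTiter-Glo luminescence after 15 min at room temperature.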
# PMP22 txn: modulators of PMP22 gene transcription in S16 Schwann cells. actives 2% (n = 43,000). S16 Pmp22-F2sN Schwann cells (luciferase reporters placed in the Pmp22 gene), FLuc/NLuc coincidence luminescence, 24 h. Potency, µM (doses to about 57.5 µM), for the others: at the highest dose activity change, negative = inhibition, actives largely listed as inhibitors; active means clear falling dose curves in both reporters; inconclusive means both reporters move, but less clearly or upward; inactive means either reporter flat; the % is the NLuc reporter signal; further: potency means the concentration at half of the fitted maximal effect; on the % scale 0 is the no-effect control and ±100 the full control effect
#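 Schwann cells carrying the coincidence reporter were exposed to library compounds for 24 h at 37C, then lysed and read for FLuc and, after quenching, NLuc luminescence on a CCD imager.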
# NLuc saturating: NanoLuc enzyme inhibition artifact for PMP22 screen. shares compounds with PMP22 txn. Secreted NLuc enzyme (filtered S16 cell medium), Nano-Glo luminescence. Potency, µM (series often up to 57.5 µM), for the others: at the top dose activity change, negative = inhibition, most hits filed as inhibitors. actives 4% (n = 690). AID 1508638; further: potency means the concentration at half of the fitted maximal effect; on the % scale 0 is the no-effect control and ±100 the full control effect
# NLuc Km ctr: inhibits NanoLuc under Km conditions, PMP22 counter-screen; shares compounds with PMP22 txn; actives 5% (n = 690); secreted NLuc enzyme, coelenterazine luminescence, Km conditions; Potency, µM (series often up to 57.5 µM), inactives show at the top dose activity change, negative = inhibition, most hits filed as inhibitors; AID 1508639; further: potency means the concentration at half of the fitted maximal effect; on the % scale 0 is the no-effect control and ±100 the full control effect
# FLuc counter: counter-screen for PMP22 expression modulators: firefly luciferase inhibition | Potency, µM (titrated, usually from 57.5 µM), without a hit: at the top dose activity, negative = inhibition, actives largely listed as inhibitors | purified P. pyralis FLuc, luminescence, 10 min | 690 tested, under 10 active | shares compounds with PMP22 txn; further: % of control where 0% means no effect
# Target sequence (P08659 whole entry, looked up): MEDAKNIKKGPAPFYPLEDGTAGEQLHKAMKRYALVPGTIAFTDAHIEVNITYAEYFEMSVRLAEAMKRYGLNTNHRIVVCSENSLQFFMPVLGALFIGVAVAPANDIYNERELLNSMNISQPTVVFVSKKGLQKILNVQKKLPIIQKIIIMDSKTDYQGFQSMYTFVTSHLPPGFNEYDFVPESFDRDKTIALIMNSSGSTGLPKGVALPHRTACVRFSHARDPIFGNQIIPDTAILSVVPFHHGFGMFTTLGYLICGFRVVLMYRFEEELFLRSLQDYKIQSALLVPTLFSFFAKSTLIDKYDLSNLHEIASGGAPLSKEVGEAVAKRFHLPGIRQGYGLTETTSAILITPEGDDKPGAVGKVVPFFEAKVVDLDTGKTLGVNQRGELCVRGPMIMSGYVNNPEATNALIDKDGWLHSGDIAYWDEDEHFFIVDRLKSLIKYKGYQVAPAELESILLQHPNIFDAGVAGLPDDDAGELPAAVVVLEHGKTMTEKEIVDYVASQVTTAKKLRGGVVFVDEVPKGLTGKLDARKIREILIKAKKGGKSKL
# S16 F2sN tox cnf: S16 Schwann cell cytotoxicity, confirmatory | shares compounds with PMP22 txn | S16 Schwann cells viability, CellTiter-Glo ATP luminescence, 24 h | Potency, µM (top dose mostly 57.5 µM), without a hit: at the highest dose activity change, negative = viability loss, actives largely listed as cytotoxic | actives 7% (n = 690) | AID 1508641; further: potency means the concentration at half of the fitted maximal effect; on the % scale 0 is the no-effect control and ±100 the full control effect
# PMP22 txn conf: confirmation of modulators of PMP22 gene transcription in S16 cells. Potency, µM (top dose mostly 57.5 µM), inactives show top-dose activity change, negative = inhibition, most hits filed as inhibitors. shares compounds with PMP22 txn. actives 22% (n = 690). S16 Schwann cells Pmp22-F2sN, dual luciferase, 24 h; active means clear falling dose curves in both reporters; inconclusive means both reporters move, but less clearly or upward; inactive means either reporter flat; the % is the FLuc reporter signal; further: potency means the concentration at half of the fitted maximal effect
# * = called active by the depositor; i = inactive; ? = inconclusive; . = no result shown; [ ] = remark or other dose. In the library only some 3% were active in any assay of this set; here they are far more common. Unless noted, the call rests on the fitted dose curve; in most records, active means well fitted curve in the direction sought with a large enough effect; inconclusive means small, poorly fitted or top-dose-only effect, or another doubt; inactive means no such curve, though single readings can be large; an effect the other way counts as inactive or inconclusive.
SMILES,p53null 32C tox,SKOV3 invasion,pS6 MEF inh,p53null 39C tox,S16 viability,PMP22 txn,NLuc saturating,NLuc Km ctr,FLuc counter,S16 F2sN tox cnf,PMP22 txn conf
CC(C)(C)Cn1c(N)nc2ccc(-c3[nH]c(C(C)(C)C)nc3-c3ccc(F)cc3)nc21,.,3%,.,.,.,.,.,.,.,.,.
Cc1ccc2nc3c(c(Nc4ccc(C)c(C)c4)c2c1)CCC3,24%,-14%,-10%,-3%,?,19µM*,-13%,-15%,-6%,6%,?
COc1ccccc1CNC(=O)Cn1c(=O)oc2cc(S(=O)(=O)N3CCC(C)CC3)ccc21,?,-9%,-5%,-6%,?,13µM*,-12%,-1%,1%,-18%,-26%
CCOc1ccc(CCNC(=O)c2cc3cc4cc(OC)ccc4nc3s2)cc1OCC,-19%,i,-29%,-5%,-3%,?,.,.,.,.,.
COc1cc(OC)c(OC)cc1/C=C/c1nc2cc3ccccc3cc2c(=O)n1-c1ccc(F)cc1F,-1%,i,11%,-21%,?,9.5µM*,3.1µM*,2.2µM*,?,-8%,13%
Cc1cnc(NC(=O)Nc2cc(Br)c(C)cc2OC[C@@H]2CNCCO2)cn1,.,4%,.,.,.,.,.,.,.,.,.
COc1ccc(OC)c(S(=O)(=O)NCC(c2cccs2)S(=O)(=O)c2ccc(F)cc2)c1 (stereo not given),-6%,-2%,?,19%,?,?,.,.,.,.,.
O=S(=O)(O)CCSSCCS(=O)(=O)O,.,17%,.,.,.,.,.,.,.,.,.
Cc1c(C(=O)OC2CCCCC2)[nH]c2c1C(=O)CC(c1ccc(F)cc1)C2 (stereo not given),-4%[9.22 µM],11%,-3%,4%,3%,?,.,.,.,.,.
Cn1cc(C[C@@H](N)C(=O)O)c2ccccc21,.,6%[23.2 µM],.,.,.,.,.,.,.,.,.
COc1ccccc1Nc1ncnc2scc(-c3ccc(F)cc3)c12,-7%,15%,11%,-5%,-28%,18µM*,-8%,4%,7%,-2%,-49%
